Inconclusive results are not listed. Activity calls are given as the source filed them. How the source made its calls, unless noted: active means hit-call score of the fitted dose curve at least 0.9, where 1 is the maximum; inactive means score below 0.9.
Assays:
[1] = read-out: solute carrier (SLC22A1), SLC22A1 (gene 6580); experiment: LTEA_HepaRG_SLC22A1: Life Technologies and Expression Analysis (LTEA) Assay for solute carrier (SLC22A1) using HepaRG (AID 2283524); conditions: mRNA level, 48 h; actives raise or lower the signal
Method in brief: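 Differentiated human HepaRG cells in serum-free induction medium, exposed 48 h in duplicate to 8-point half-log series from 100 µM top in 0.5% DMSO. SLC22A1 mRNA by TaqMan qRT-PCR normalized to ACTB, GAPDH, POLR2A; bidirectional fit versus DMSO.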

[2] = read-out: Pyruvate Dehydrogenase Kinase 4 (PDK4), PDK4 (gene 5166); experiment: LTEA_HepaRG_PDK4: Life Technologies and Expression Analysis (LTEA) Assay for Pyruvate Dehydrogenase Kinase 4 (PDK4) using HepaRG (AID 2283525); conditions: mRNA level, 48 h; actives raise or lower the signal
Method in brief: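 HepaRG cells plated 48 h, then switched to serum-free induction medium and exposed in duplicate for 48 h to 8 half-log concentrations from 100 uM in 0.5% DMSO. PDK4 mRNA measured by qRT-PCR, normalized to ACTB, GAPDH and POLR2A; bidirectional fit versus DMSO.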

[3] = read-out: NAD(P)H dehydrogenase [quinone] 1 (NQO1), NQO1 (gene 1728); experiment: LTEA_HepaRG_NQO1: Life Technologies and Expression Analysis (LTEA) Assay for NAD(P)H dehydrogenase [quinone] 1 (NQO1) using HepaRG (AID 2283526); conditions: mRNA level, 48 h; actives raise or lower the signal
Method in brief: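 Human HepaRG hepatic cells received chemicals for 48 h in serum-free induction medium with 0.5% DMSO, up to 100 uM. Expression was assessed by TaqMan qRT-PCR against housekeeping controls and fitted bidirectionally against DMSO.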

[4] = read-out: Nuclear factor erythroid 2-related factor 2 (Homo sapiens) (UniProt Q16236); experiment: LTEA_HepaRG_NFE2L2: Life Technologies and Expression Analysis (LTEA) Assay for Nuclear factor erythroid 2-related factor 2 (NFE2L2) Transcription Factor using HepaRG (AID 2283527); conditions: mRNA level, 48 h; actives raise or lower the signal
Method in brief: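 Differentiated human HepaRG cells, serum-free induction medium, exposed 48 h in duplicate to eight half-log concentrations up to 100 uM in 0.5% DMSO. NFE2L2 mRNA by Fluidigm TaqMan qRT-PCR, normalised to ACTB, GAPDH, POLR2A; bidirectional change versus DMSO.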

[5] = read-out: succinate dehydrogenase complex iron sulfur subunit B (SDHB), SDHB (gene 6390); experiment: LTEA_HepaRG_SDHB: Life Technologies and Expression Analysis (LTEA) Assay for succinate dehydrogenase complex iron sulfur subunit B (SDHB) using HepaRG (AID 2283528); conditions: mRNA level, 48 h; actives raise or lower the signal
Method in brief: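 HepaRG, 48 h exposure, 8-pt half-log series from 100 uM in 0.5% DMSO, duplicates. Readout: SDHB mRNA by Fluidigm qRT-PCR vs housekeeping genes; bidirectional fit relative to DMSO.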

[6] = read-out: Signal transducer and activator of transcription 3 (Homo sapiens) (UniProt P40763); experiment: LTEA_HepaRG_STAT3: Life Technologies and Expression Analysis (LTEA) Assay for Signal transducer and activator of transcription (STAT3) using HepaRG (AID 2283529); conditions: mRNA level, 48 h; actives raise or lower the signal
Method in brief: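 Differentiated HepaRG cells, serum-free induction medium, dosed 48 h in duplicate, 8 half-log concentrations from 100 uM in 0.5% DMSO. STAT3 mRNA by qRT-PCR, normalised to ACTB, GAPDH, POLR2A; bidirectional fit versus DMSO.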

[7] = read-out: solute carrier (SLCO1B1), SLCO1B1 (gene 10599); experiment: LTEA_HepaRG_SLCO1B1: Life Technologies and Expression Analysis (LTEA) Assay for solute carrier (SLCO1B1) using HepaRG (AID 2283530); conditions: mRNA level, 48 h; actives raise or lower the signal
Method in brief: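 HepaRG, serum-free induction medium, 48 h dosing, 8-pt half-log from 100 uM, 0.5% DMSO vehicle, duplicates. Readout: SLCO1B1 mRNA, qRT-PCR, ACTB/GAPDH/POLR2A normalization; up or down fit vs DMSO.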

[8] = read-out: sulfotransferase 2A1 (SULT2A1), SULT2A1 (gene 6822); experiment: LTEA_HepaRG_SULT2A1: Life Technologies and Expression Analysis (LTEA) Assay for sulfotransferase 2A1 (SULT2A1) using HepaRG (AID 2283531); conditions: mRNA level, 48 h; actives raise or lower the signal
Method in brief: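 Transcript levels of SULT2A1, quantified by qRT-PCR and normalized to three housekeeping genes, serve as the readout. Human HepaRG cultures receive test chemicals for 48 h at up to 100 uM in half-log steps, with 0.5% DMSO vehicle.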

[9] = read-out: Transforming Growth Factor (TGFA), TGFA (gene 7039); experiment: LTEA_HepaRG_TGFA: Life Technologies and Expression Analysis (LTEA) Assay for Transforming Growth Factor (TGFA) using HepaRG (AID 2283532); conditions: mRNA level, 48 h; actives raise or lower the signal
Method in brief: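 Differentiated HepaRG cells exposed 48 hours in serum-free induction medium, 0.5% DMSO vehicle, 8-point half-log series from 100 uM, in duplicate. TGFA mRNA by TaqMan qRT-PCR, normalised to ACTB, GAPDH, POLR2A; bidirectional fit versus DMSO.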

[10] = read-out: Transforming Growth Factor (TGFB1), TGFB1 (gene 7040); experiment: LTEA_HepaRG_TGFB1: Life Technologies and Expression Analysis (LTEA) Assay for Transforming Growth Factor (TGFB1) Transporter using HepaRG (AID 2283533); conditions: mRNA level, 48 h; actives raise or lower the signal
Method in brief: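 HepaRG, 48 h post-plating, switched to serum-free induction medium; chemicals 100 uM top, half-log, 8 pts, 0.5% DMSO, dup; 48 h exposure; RNA → Fluidigm TaqMan qRT-PCR; norm ACTB/GAPDH/POLR2A; bidirectional fit vs DMSO.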

[11] = read-out: Tumor necrosis factor receptor 1 (TNFRSF1A), TNFRSF1A (gene 7132); experiment: LTEA_HepaRG_TNFRSF1A: Life Technologies and Expression Analysis (LTEA) Assay for Tumor necrosis factor receptor 1 (TNFRSF1A) using HepaRG (AID 2283535); conditions: mRNA level, 48 h; actives raise or lower the signal
Method in brief: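 Read-out is TNFRSF1A transcript level by TaqMan qRT-PCR, normalized to three housekeeping genes, scored as gain or loss of signal versus 0.5% DMSO. Human HepaRG cells received test chemicals for 48 h at up to 100 uM (half-log series).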

[12] = read-out: Thyroid Hormone Responsive (THRSP), THRSP (gene 7069); experiment: LTEA_HepaRG_THRSP: Life Technologies and Expression Analysis (LTEA) Assay for Thyroid Hormone Responsive (THRSP) using HepaRG (AID 2283536); conditions: mRNA level, 48 h; actives raise or lower the signal
Method in brief: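 Differentiated HepaRG cells treated 48 h in serum-free induction medium with 8 half-log concentrations up to 100 uM (0.5% DMSO), duplicates. THRSP mRNA by TaqMan qRT-PCR normalised to ACTB, GAPDH, POLR2A; bidirectional fit versus DMSO.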

[13] = read-out: UDP glucuronosyltransferase (UGT1A1), UGT1A1 (gene 54658); experiment: LTEA_HepaRG_UGT1A1: Life Technologies and Expression Analysis (LTEA) Assay for UDP glucuronosyltransferase (UGT1A1) using HepaRG (AID 2283538); conditions: mRNA level, 48 h; actives raise or lower the signal
Method in brief: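 Human liver HepaRG cultures receive test chemical for 48 h, up to 100 uM in 0.5% DMSO, with phenobarbital induction controls. UGT1A1 mRNA is measured by qRT-PCR and normalized to ACTB, GAPDH and POLR2A.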

[14] = read-out: UDP glucuronosyltransferase (UGT1A6), UGT1A6 (gene 54578); experiment: LTEA_HepaRG_UGT1A6: Life Technologies and Expression Analysis (LTEA) Assay for UDP glucuronosyltransferase (UGT1A6) using HepaRG (AID 2283539); conditions: mRNA level, 48 h; actives raise or lower the signal
Method in brief: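 HepaRG, 48 h post-plating switch to serum-free induction medium; chemical 48 h, 100 uM top, half-log x8, duplicate, 0.5% DMSO. Phenobarbital 1mM induction control. UGT1A6 mRNA by TaqMan qRT-PCR; gain/loss fit vs DMSO.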

[15] = read-out: TIMP1, TIMP1 (gene 7076); experiment: LTEA_HepaRG_TIMP1: Life Technologies and Expression Analysis (LTEA) Assay for TIMP1 using HepaRG (AID 2283534); conditions: mRNA level, 48 h; actives raise or lower the signal;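 further: TaqMan qRT-PCR signal normalized to ACTB GAPDH and POLR2A housekeeping genes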
Method in brief: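 Readout is TIMP1 mRNA level measured by qRT-PCR and normalized to three housekeeping genes. Human HepaRG cells were treated for 48 h in duplicate at eight concentrations up to 100 uM (0.5% DMSO); gain or loss fitted against DMSO.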

[16] = read-out: Cellular tumor antigen p53 (Homo sapiens) (UniProt P04637); experiment: LTEA_HepaRG_TP53: Life Technologies and Expression Analysis (LTEA) Assay for Tumor Protein P53 (TP53) using HepaRG (AID 2283537); conditions: mRNA level, 48 h; actives raise or lower the signal
Method in brief: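 HepaRG, 48 h exposure, top 100 uM, half-log 8-point, 0.5% DMSO vehicle, duplicates. Read: TP53 mRNA by TaqMan qRT-PCR, normalised to ACTB/GAPDH/POLR2A; bidirectional fit vs DMSO.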

[17] = read-out: X-box binding protein 1 (XBP1), XBP1 (gene 7494); experiment: LTEA_HepaRG_XBP1: Life Technologies and Expression Analysis (LTEA) Assay for X-box binding protein 1 (XBP1) using HepaRG (AID 2283540); conditions: mRNA level, 48 h; actives raise or lower the signal
Method in brief: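 Transcript levels of XBP1, measured by qRT-PCR and normalised to three housekeeping genes, were fitted bidirectionally relative to 0.5% DMSO controls. Human HepaRG cells received eight-point half-log dilutions from 100 uM for 48 h.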

[18] = LTEA_HepaRG_LDH_cytotoxicity: Cytotoxicity Assessment in the Life Technologies and Expression Analysis (LTEA) Assay (AID 2283563; active means hit-call score of the fitted dose curve at least 0.9, where 1 is the maximum)
Method in brief: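 Cells were thawed and plated for 48 h. Medium was then replaced with serum-free induction medium. Chemicals (8 half-log points, maximum 100 uM, 0.5% DMSO) were added in duplicate for 48 h, after which spent medium was assayed for LDH.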

[19] = ATG_XTT_Cytotoxicity: Cytotoxicity Assessment in the Attagene TRANS-FACTORIAL HepG2 Assay (AID 2283584; active means hit-call score of the fitted dose curve at least 0.9, where 1 is the maximum)
Method in brief: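 Cells: human HepG2, transiently transfected with MRTU reporter constructs. Exposure 24 h. Readout: XTT, cell number. Baseline/neg ctrl DMSO; loss-of-signal scored.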

Measured: AC50

Cellular tumor antigen p53 (Homo sapiens), sequence (P04637 whole entry, looked up): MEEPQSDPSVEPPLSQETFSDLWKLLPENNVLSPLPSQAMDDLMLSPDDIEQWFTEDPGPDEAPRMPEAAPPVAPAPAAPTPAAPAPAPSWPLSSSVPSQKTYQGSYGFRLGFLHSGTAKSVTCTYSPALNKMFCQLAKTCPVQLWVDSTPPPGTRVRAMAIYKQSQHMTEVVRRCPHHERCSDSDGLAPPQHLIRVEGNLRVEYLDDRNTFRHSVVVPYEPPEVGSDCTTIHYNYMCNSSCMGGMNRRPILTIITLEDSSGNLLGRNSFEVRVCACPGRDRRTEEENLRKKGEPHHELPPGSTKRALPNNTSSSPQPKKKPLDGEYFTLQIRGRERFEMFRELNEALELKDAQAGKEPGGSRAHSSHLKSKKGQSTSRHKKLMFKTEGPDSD
Signal transducer and activator of transcription 3 (Homo sapiens), sequence (P40763 whole entry, looked up): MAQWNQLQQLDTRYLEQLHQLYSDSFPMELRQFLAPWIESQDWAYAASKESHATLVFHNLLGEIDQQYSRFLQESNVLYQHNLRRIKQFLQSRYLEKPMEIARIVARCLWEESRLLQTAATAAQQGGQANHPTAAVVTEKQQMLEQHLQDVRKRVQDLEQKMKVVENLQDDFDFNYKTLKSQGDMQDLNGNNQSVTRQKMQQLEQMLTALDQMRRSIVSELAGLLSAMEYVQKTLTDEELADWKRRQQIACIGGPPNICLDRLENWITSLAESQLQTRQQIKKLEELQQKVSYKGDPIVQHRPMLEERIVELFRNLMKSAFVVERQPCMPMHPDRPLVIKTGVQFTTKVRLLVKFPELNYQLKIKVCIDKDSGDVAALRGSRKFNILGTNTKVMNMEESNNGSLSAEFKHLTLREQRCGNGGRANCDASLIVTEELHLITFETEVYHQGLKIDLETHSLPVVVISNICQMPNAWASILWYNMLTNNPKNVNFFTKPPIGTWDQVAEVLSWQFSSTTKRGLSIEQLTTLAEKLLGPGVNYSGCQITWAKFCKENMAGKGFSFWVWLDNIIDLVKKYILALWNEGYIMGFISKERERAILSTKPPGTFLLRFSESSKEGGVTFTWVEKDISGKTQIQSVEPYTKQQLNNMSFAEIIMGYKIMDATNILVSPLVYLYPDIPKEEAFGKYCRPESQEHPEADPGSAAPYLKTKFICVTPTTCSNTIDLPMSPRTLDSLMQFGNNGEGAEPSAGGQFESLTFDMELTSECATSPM
Nuclear factor erythroid 2-related factor 2 (Homo sapiens), sequence (Q16236 whole entry, looked up): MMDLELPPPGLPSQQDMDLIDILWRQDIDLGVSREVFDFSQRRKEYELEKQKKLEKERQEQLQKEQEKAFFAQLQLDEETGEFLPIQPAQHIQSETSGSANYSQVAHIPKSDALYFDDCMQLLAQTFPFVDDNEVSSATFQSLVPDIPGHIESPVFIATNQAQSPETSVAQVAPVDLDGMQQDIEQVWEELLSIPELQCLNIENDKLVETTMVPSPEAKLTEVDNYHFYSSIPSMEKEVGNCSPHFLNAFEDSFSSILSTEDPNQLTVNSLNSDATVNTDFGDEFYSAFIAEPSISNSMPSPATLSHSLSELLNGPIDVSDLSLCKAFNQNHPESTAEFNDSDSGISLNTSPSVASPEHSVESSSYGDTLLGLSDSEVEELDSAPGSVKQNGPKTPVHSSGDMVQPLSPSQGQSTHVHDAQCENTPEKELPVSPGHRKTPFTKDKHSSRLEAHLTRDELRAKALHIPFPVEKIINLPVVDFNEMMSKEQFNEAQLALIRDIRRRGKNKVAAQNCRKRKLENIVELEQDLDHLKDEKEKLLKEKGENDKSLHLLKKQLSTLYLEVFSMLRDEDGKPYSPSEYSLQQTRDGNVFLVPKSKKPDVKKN

CC(C)NCC(O)c1ccc(O)c(O)c1 (stereo not given)
active: [1] 209 nM | [4] 200 nM | [7] 136 nM | [8] 194 nM | [12] 179 nM | [13] 111 nM
not listed: [15] | [16] | [17] | [18] | [19]
inactive: all other assays above

O=[Si]=O
inactive: all assays above

CC(C)c1cccc(C(C)C)c1NC(=O)NS(=O)(=O)c1cc(C(C)(C)O)co1
not listed: [12] | [18] | [19]
inactive: all other assays above

CC(=O)S[C@H](C(=O)N[C@H]1Cc2ccccc2[C@H]2CCC[C@@H](C(=O)O)N2C1=O)C(C)C
not listed: [12] | [18] | [19]
inactive: all other assays above

From PubChem BioAssay (EPA / NIEHS)
